Nine compounds from PubChem BioAssay (NCI) can be followed below.

Compounds without any hit were thinned out: in the full panel of roughly 83,000, 20% have a hit.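 Testing used 96-well plates and a 48-hour single-concentration exposure. Example: -40 means 40% of the starting cells died.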 Unmarked numbers belong to inactive results. The source made the active and inactive calls. The calls were made as follows: active = growth percent below 10; inactive = the rest.

Holding throughout (experiment): NCI-60 one-dose screen, 48 h (100 = growth as untreated, 0 = no growth, -100 = all killed)
One assay concerns HCT-15 colon. The conditions noted are these: 10 µM.
The next assay relates to HT29 colon. To be noted: 10 µM.
The test system of another assay is SNB-75 CNS. The conditions noted are these: 10 µM.
Another assay relates to SNB-19 CNS. The conditions noted are these: 10 µM.
The next assay relates to U251 CNS. To be noted: 10 µM.
The next assay deals with PC-3 prostate. To be noted: 10 µM.
The next assay concerns SK-MEL-5 melanoma. The conditions noted are these: 10 µM.
The next assay has as its system LOX IMVI melanoma. To be noted: 10 µM.
The next assay deals with SK-MEL-28 melanoma. To be noted: 10 µM.
In a further assay the test system is SK-MEL-2 melanoma. To be noted: 10 µM.
A further assay has as its system EKVX NSCLC. The conditions noted are these: 10 µM.
Another assay relates to SN12C renal. The conditions noted are these: 10 µM.
The test system of another assay is UO-31 renal. The conditions noted are these: 10 µM.
For a further assay, the system named is TK-10 renal. The conditions noted are these: 10 µM unless noted.
A further assay has as its system ACHN renal. The conditions noted are these: 10 µM.
Another assay concerns CAKI-1 renal. The conditions noted are these: 10 µM.
For the next assay, the system named is A498 renal. The conditions noted are these: 10 µM.
The test system of the next assay is MOLT-4 leukemia. The conditions noted are these: 10 µM.
For a further assay, the system named is CCRF-CEM leukemia. The conditions noted are these: 10 µM.
A further assay deals with UACC-62 melanoma. The conditions noted are these: 10 µM unless noted.

With `O=[N+]([O-])c1cccc(N=Nc2ccc(O)cc2O)c1`, the growth is 48% with HCT-15 colon; 86.2% with HT29 colon; 69.7% with SNB-75 CNS; 78.2% with SNB-19 CNS; 63.7% in the assay on U251 CNS; 58.5% in the assay on PC-3 prostate. In addition, the growth is 74.2% with SK-MEL-5 melanoma; 81.1% in the assay with LOX IMVI melanoma; 99.1% in the assay with SK-MEL-28 melanoma; 79.8% in the assay with SK-MEL-2 melanoma; 69.9% in the assay on EKVX NSCLC; 79.6% with SN12C renal. Further, the growth in the assay with UO-31 renal was 57.3%; in the assay on TK-10 renal, 65.7%; in the assay with ACHN renal, 78.7%; in the assay on CAKI-1 renal, 39.1%; with A498 renal it was 66.9%; in the assay with MOLT-4 leukemia, 50.2%.
For `C[C@@H](c1ccccc1)[C@@H](C(=O)O)c1ccccc1`, the growth is 95.4% in the assay with HCT-15 colon; 103% with HT29 colon; 88.4% in the assay with SNB-75 CNS; 92.4% in the assay on SNB-19 CNS; 93.1% with U251 CNS; 94.5% with PC-3 prostate. Besides, the growth with SK-MEL-5 melanoma was 98.2%; in the assay with LOX IMVI melanoma, 98.4%; in the assay on SK-MEL-28 melanoma, 108%; in the assay on SK-MEL-2 melanoma, 99.5%; with SN12C renal it was 98.1%; in the assay with UO-31 renal it was 91.2%. For the same compound, the growth in the assay with ACHN renal is 96.4%; in the assay on CAKI-1 renal it was 99.1%; in the assay on A498 renal it was 96.7%; in the assay on CCRF-CEM leukemia it was 98.9%; in the assay on MOLT-4 leukemia, 102%.
For `CCCCC(O)c1ccccc1` (centres undefined), the growth was 102% in the assay with HCT-15 colon; -11.4% (active) with HT29 colon; 92.2% with SNB-75 CNS; 110% in the assay with SNB-19 CNS; 98.4% in the assay on U251 CNS; 97.9% in the assay with PC-3 prostate. Besides, the growth was 108% with UACC-62 melanoma; 96.4% with LOX IMVI melanoma; 119% in the assay with SK-MEL-28 melanoma; 109% with SK-MEL-2 melanoma; 110% in the assay with EKVX NSCLC; 109% in the assay on SN12C renal. The growth in the assay on UO-31 renal was 94.2%; in the assay on TK-10 renal it was 106%; with ACHN renal, 110%; in the assay on CAKI-1 renal, 99.7%; in the assay with A498 renal, 95.8%; in the assay on CCRF-CEM leukemia, 107%. For the same compound, the growth in the assay on MOLT-4 leukemia is 101%.
Turning to `CC(C)C1CCCCC1O` (centres undefined), the growth in the assay on HCT-15 colon was 96%; in the assay on HT29 colon, 106%; with SNB-75 CNS it was 108%; in the assay with SNB-19 CNS it was 104%; in the assay with U251 CNS it was 100%; with SK-MEL-5 melanoma it was 103%. In addition, the growth was 102% in the assay on UACC-62 melanoma; 116% in the assay with SK-MEL-28 melanoma; 107% in the assay with SK-MEL-2 melanoma; 81.9% in the assay on EKVX NSCLC; 102% in the assay with SN12C renal; 110% in the assay with TK-10 renal. In addition, the growth with ACHN renal is 93.5%; in the assay on CAKI-1 renal, 101%; in the assay with A498 renal it was 97.2%; with CCRF-CEM leukemia, 99.3%; with MOLT-4 leukemia, 148%.
In the case of `COc1ccc(C(C)C=O)cc1` (centres undefined), the growth in the assay with HCT-15 colon is 93.8%; in the assay on HT29 colon, 112%; in the assay on SNB-75 CNS, 88.4%; in the assay on SNB-19 CNS, 107%; in the assay with U251 CNS, 107%; in the assay on SK-MEL-5 melanoma, 123%. For the same compound, the growth was 106% with UACC-62 melanoma; 105% in the assay with LOX IMVI melanoma; 116% in the assay on SK-MEL-28 melanoma; 126% in the assay with EKVX NSCLC; 104% in the assay on SN12C renal; 93.7% with UO-31 renal. In addition, the growth in the assay on TK-10 renal is 92.1%; with ACHN renal, 103%; in the assay with CAKI-1 renal, 104%; in the assay on A498 renal it was 121%; in the assay with MOLT-4 leukemia it was 93%.
For `O=C(/C=C\c1ccc(O)cc1)c1ccccc1`, the growth is 88.5% in the assay on HCT-15 colon; 86.8% in the assay with HT29 colon; 81.4% in the assay on SNB-75 CNS; 104% in the assay on SNB-19 CNS; 80.7% in the assay on U251 CNS; 97.3% with SK-MEL-5 melanoma. Moreover, the growth with UACC-62 melanoma is 94.8%; with LOX IMVI melanoma, 94.4%; in the assay with SK-MEL-28 melanoma, 103%; with SK-MEL-2 melanoma, 114%; with EKVX NSCLC it was 91.3%; in the assay on SN12C renal, 89%. Also, the growth is 67.8% in the assay with UO-31 renal; 95.2% in the assay on TK-10 renal; 97.2% in the assay on ACHN renal; 85.1% in the assay on CAKI-1 renal; 114% in the assay on A498 renal; 96.1% in the assay with MOLT-4 leukemia.
Consider `CCOC(=O)C/C(C)=N\O`, for which the growth in the assay on HCT-15 colon was 103%; in the assay with HT29 colon it was 98.9%; with SNB-75 CNS, 118%; in the assay with SNB-19 CNS, 99.2%; in the assay with PC-3 prostate, 96.8%; in the assay with SK-MEL-5 melanoma, 100%. In addition, the growth with UACC-62 melanoma is 107%; in the assay with LOX IMVI melanoma, 100%; in the assay on SK-MEL-28 melanoma it was 121%; in the assay on SK-MEL-2 melanoma it was 107%; in the assay on SN12C renal, 98.6%; in the assay on UO-31 renal, 81.6%. In addition, the growth with TK-10 renal was 93.4%; in the assay with ACHN renal, 112%; with CAKI-1 renal, 92.8%; in the assay with A498 renal, 111%; in the assay on MOLT-4 leukemia it was 95.2%.
Consider `O=S(=O)(Cc1ccccc1)c1ccccc1`, for which the growth with HCT-15 colon was 102%; in the assay with HT29 colon it was 107%; with SNB-75 CNS, 88.5%; in the assay on SNB-19 CNS, 107%; with PC-3 prostate, 102%; in the assay on SK-MEL-5 melanoma, 104%. Moreover, the growth was 111% in the assay on UACC-62 melanoma; 107% in the assay on LOX IMVI melanoma; 98.5% in the assay with SK-MEL-28 melanoma; 114% with SK-MEL-2 melanoma; 104% in the assay with SN12C renal; 102% with UO-31 renal. Besides, the growth with TK-10 renal was 102%; in the assay on ACHN renal, 111%; with CAKI-1 renal it was 107%; in the assay on A498 renal, 101%; with CCRF-CEM leukemia it was 105%; in the assay on MOLT-4 leukemia, 108%.
As for `CCC(C#N)(CC)c1ccccc1`, the growth in the assay on HCT-15 colon is 90.6%; with HT29 colon, 110%; with SNB-75 CNS, 84.6%; with SNB-19 CNS it was 99.5%; in the assay on U251 CNS, 109%; in the assay on SK-MEL-5 melanoma, 98.6%. The growth in the assay on UACC-62 melanoma is 89.5%; in the assay with LOX IMVI melanoma, 97.9%; in the assay on SK-MEL-28 melanoma, 108%; in the assay with SK-MEL-2 melanoma, 105%; with EKVX NSCLC it was 105%; with SN12C renal it was 98%. Also, the growth in the assay on TK-10 renal was 108%; with ACHN renal it was 103%; in the assay on CAKI-1 renal, 113%; in the assay with A498 renal it was 111%; in the assay on CCRF-CEM leukemia, 102%; with MOLT-4 leukemia, 107%.
